Drawing on PubChem BioAssay AID624481 (The Scripps Research Institute Molecular Screening Center, 2012), this text covers inhibition for 23 compounds.

A number with no mark means an inactive call. Activity calls are given as the source filed them. Cut-off read from the data, not from the text of the source: active = inhibition above about 50%; inactive = the rest.

By inhibition is commonly meant the relative decrease from the control value, in per cent.

Prolyl endopeptidase-like (Mus musculus), sequence (Q8C167 whole entry, looked up): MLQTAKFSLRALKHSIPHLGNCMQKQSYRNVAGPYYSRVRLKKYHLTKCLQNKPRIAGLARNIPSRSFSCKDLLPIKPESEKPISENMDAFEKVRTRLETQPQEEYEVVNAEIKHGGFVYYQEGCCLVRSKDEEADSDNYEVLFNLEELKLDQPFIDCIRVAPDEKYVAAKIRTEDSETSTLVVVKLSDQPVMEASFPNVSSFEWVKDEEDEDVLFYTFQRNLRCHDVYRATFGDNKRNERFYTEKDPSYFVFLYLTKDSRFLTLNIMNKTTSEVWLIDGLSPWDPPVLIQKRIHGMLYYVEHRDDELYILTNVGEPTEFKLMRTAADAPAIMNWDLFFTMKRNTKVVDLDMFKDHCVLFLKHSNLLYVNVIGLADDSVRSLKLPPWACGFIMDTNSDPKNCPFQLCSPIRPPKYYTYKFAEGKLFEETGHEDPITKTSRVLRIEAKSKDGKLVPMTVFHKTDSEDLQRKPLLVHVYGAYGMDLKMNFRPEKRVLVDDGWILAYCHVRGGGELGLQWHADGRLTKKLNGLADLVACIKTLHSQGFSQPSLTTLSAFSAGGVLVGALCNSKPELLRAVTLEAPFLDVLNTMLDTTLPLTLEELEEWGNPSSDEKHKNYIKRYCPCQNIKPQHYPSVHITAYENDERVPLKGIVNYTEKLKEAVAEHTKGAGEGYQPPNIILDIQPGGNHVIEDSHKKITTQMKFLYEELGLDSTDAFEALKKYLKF

This experiment concerns the target Prolyl endopeptidase-like (Mus musculus) (UniProt Q8C167). Kind of experiment: purified PREPL inhibitors, PREPL inhibitor project, biochemical, gel-based competitive ABPP, fluorescence, HTS hits (AID 624481). The following applies: at 20 µM, stronger effect = higher value.
For the compound `CN(C)c1ccc(C(CNC(=O)c2ccccc2)c2c[nH]c3ccccc23)cc1` (stereo not drawn), the inhibition is 13%.

Take `Nc1c(C(=O)c2cccs2)sc2nsc(SCCN3CCCCC3)c12`: the inhibition was -18%.

On to `Cc1ccn2c(Nc3ccc4c(c3)OCO4)c(-c3ccccn3)nc2c1`, for which the inhibition was -41%.

In the case of `C#CCOCCOCCOCCNc1nc(N2CCN(C(=O)CCCCCCCCCCNC(=O)Cn3cc(CCCCCN)nn3)CC2)nc(N2CCN(C(=O)CCCCCCCCCCNC(=O)[C@H](CO)n3cc(CCCCCN)nn3)CC2)n1`, the inhibition is -38%.

For the compound `Nc1nn(-c2ccccc2)c(N)c1N=Nc1ccccc1F`, the inhibition was -38%.

As for `COc1ccc(C2CC(c3cccc(Cl)c3)n3nc(N)nc3N2)cc1` (stereo not drawn), the inhibition was -29%.

For `CCN1/C(=C/c2ccc3cc(C)ccc3[n+]2CC)Sc2ccccc21`, the inhibition was 98% (active).

On to `Oc1c(CN2CCCCC2)cc(COCc2ccccc2)c2cccnc12`, for which the inhibition was 92% (active).

Regarding `O=C(CSc1cccc(C(F)(F)F)c1)Nc1ccc(N2CCOCC2)cc1`, the inhibition is -35%.

On to `CC(C)c1ccc(CNc2ccc(N3CCOCC3)cc2)cc1`, for which the inhibition was -12%.

With `Nc1cc([N+](=O)[O-])cc2oc(-c3ccccc3)cc12`, the inhibition was -25%.

For the compound `Cc1ccc(-c2csc(=Nc3cccnc3)n2CCCN2CCCC2=O)cc1C`, the inhibition was -149%.

Consider `CN1CCN(C(=O)C2=C[C@@H](c3ccc(C(F)(F)F)cc3)C[C@@H](OCCCCO)O2)CC1`, for which the inhibition is -28%.

In the case of `CC(=O)N1CCN(c2ccc(NCc3cccc4ccccc34)cc2)CC1`, the inhibition was -26%.

Turning to `CNC(=S)N1N=C(c2ccc(OC)cc2)CC1c1ccc(N(C)C)cc1` (stereo not drawn), the inhibition is -55%.

In the case of `O=C(C1=C[C@@H](c2ccc(Br)cc2)C[C@@H](OCc2ccc(CO)cc2)O1)N1CCN(Cc2ccccc2)CC1`, the inhibition is -99%.

In the case of `CCN(CC)c1ccc2cc(C(N)=O)c(=NNC(=O)c3ccncc3)oc2c1`, the inhibition was -14%.

On to `CC(C)NC(=O)c1sc(=S)n2c1[nH]c(=O)c1ccc(C(=O)NCCc3ccc(Cl)cc3)cc12`, for which the inhibition was -28%.

Regarding `O=C(COc1ccccc1Cl)Nc1ccc(N2CCN(C(=O)c3ccccc3)CC2)cc1`, the inhibition was -61%.

In the case of `CC(=O)Nc1ccc(C(=O)Cn2c3[n+](c4c(F)c(F)ccc42)CCCCC3)cc1`, the inhibition was -42%.

Consider `CCCCN1C(=N)N([C@@H](CN2CCC[C@H]2CN2C(N)=NC[C@@H]2Cc2ccccc2)C(C)C)C[C@H]1Cc1ccccc1`, for which the inhibition is -44%.

Consider `CN(C)CCCNc1cc(C(C)(C)C)nc2c(-c3ccccc3)cnn12`, for which the inhibition was -34%.

In the case of `O=c1cc(-c2ccc(O)c(O)c2)oc2cc(O[C@@H]3O[C@H](CO)[C@@H](O)[C@H](O)[C@H]3O)cc(O)c12`, the inhibition was -12%.
